# Cruzain inh noDet = cruzain (T. cruzi) inhibition without detergent. P25779. purified cruzain, Z-FR-AMC fluorescence, no detergent. Potency, µM, without a hit: max response, negative = inhibition, usual class: inhibitors. hit rate 2.3% among 200,000. AID 1476;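 further: plate controls were enzyme without inhibitor for no effect and buffer without enzyme for full effect; nearly all actives have a fitted effect of over 40% in size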
# Target sequence (P25779 123-467 limits assumed): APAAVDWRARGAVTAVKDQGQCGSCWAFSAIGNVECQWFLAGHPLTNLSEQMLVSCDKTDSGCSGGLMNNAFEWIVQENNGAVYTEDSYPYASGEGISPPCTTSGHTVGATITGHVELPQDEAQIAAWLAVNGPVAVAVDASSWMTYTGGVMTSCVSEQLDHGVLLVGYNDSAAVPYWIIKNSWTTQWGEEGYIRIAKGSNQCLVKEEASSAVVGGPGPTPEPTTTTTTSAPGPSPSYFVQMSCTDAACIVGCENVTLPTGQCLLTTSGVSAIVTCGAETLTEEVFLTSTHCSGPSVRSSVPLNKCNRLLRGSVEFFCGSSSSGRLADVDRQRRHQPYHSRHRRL
#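 Detergent-free condition (0.00005% Triton X-100) in acetate buffer pH 5.5 with DTT. 1.5 nM enzyme and compound were pre-mixed 15 min, then 2 uM Z-FR-AMC substrate added; reaction progress from fluorescence change between first and third reads (60 s).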
# Cruzain inh Det = inhibitors of Trypanosoma cruzi cruzain with detergent | P25779 | purified cruzain, Z-FR-AMC fluorescence, 0.01% Triton | Potency, µM, for the others: max response, negative = inhibition, actives largely listed as inhibitors | hit rate 0.43% among 200,000 | AID 1478;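 further: plate controls were neutral wells for no effect and buffer without enzyme for full effect; nearly all actives have a fitted effect of over 40% in size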
#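 Steps: dispense cruzain (1.5 nM final) in acetate buffer pH 5.5 with DTT and 0.01% Triton X-100; pin-transfer compounds; incubate 15 min RT; add Z-FR-AMC (2 uM final); read fluorescence every 30 s, using the 60 s intensity change.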
# Numbers without * were called inactive; ? = inconclusive. The list is not random: actives were taken first. Their share in the collection is about 2.6%. The call rests on the fitted dose curve; in most records, active means well fitted curve in the direction sought with a large enough effect; inconclusive means small, poorly fitted or top-dose-only effect, or another doubt; inactive means no such curve, though single readings can be large; an effect the other way counts as inactive or inconclusive. Potency means the concentration at half of the fitted maximal effect.
SMILES,Cruzain inh noDet,Cruzain inh Det
CC(=O)c1ccc(N2C(=O)N(Cc3cccc(C(F)(F)F)c3)c3ccccc3S2(=O)=O)cc1,-7%,-2%
CCOc1ccc(CCNC(=O)c2cc3c(=O)n(C)c4ccccc4c3n2C)cc1OCC,-11%,0%
Cc1ccc(-c2nn(-c3ccccc3)cc2/C=N/NC(=O)c2ccc(Br)o2)cc1,?,1%
Cc1onc(-c2ccccc2)c1C(=O)Nc1sc2c(c1C#N)CCC2,-21%,-5%
COc1cc2c(c(OC)c1)C(c1cc(OC)c(OC)c(OC)c1)CC(=O)N2 (stereo unspecified),0%,-2%
Cc1ccc(/C=C(\C#N)C(=O)Nc2cccc(Cl)c2)o1,10µM*,0%
CCOc1ccc2nc(NC(=O)CS(=O)(=O)c3ccc(Cl)cc3)sc2c1,5µM*,-10%
COc1cc(/C=N/Nc2cccc(C)c2)ccc1OC(=O)c1ccco1,16µM*,-2%
Cc1ccc(NC(=O)c2nnn(CC(=O)Nc3ccccc3)c2N)cc1C,?,6%
COc1ccc(N(CC(=O)NCCc2ccccc2)S(=O)(=O)c2ccccc2)c(OC)c1,22%,-3%
COc1ccc(NC(=O)C(Cc2ccccc2)NS(=O)(=O)c2ccc(Br)s2)cc1OC (stereo unspecified),-3%,-5%
O=C(Cn1cc(SCc2ccccc2F)c2ccccc21)N1CCCCCC1,-5%,-9%
CCC(=O)N1c2ccccc2CC1C(=O)NCCN1CCN(c2cc(Cl)ccc2C)CC1 (stereo unspecified),6%,1%
Cc1cccc(NC(=O)/C(=C\c2ccc([N+](=O)[O-])o2)NC(=O)c2ccc(Cl)cc2)c1,-20%,-3%
COc1ccc(NC(=O)CSc2nc3ccccc3n2CC(=O)Nc2cccc(C)c2C)cc1,9%,-5%
COc1ccccc1/C=C/c1nc(C#N)c(NCC(C)C)o1,27%,7%
Cc1c(Cl)cccc1-n1ncc(C(=O)NCCN2CCN(C)CC2)c1C1CCN(C(=O)OC(C)(C)C)CC1,10%,0%
COc1ccc(NC(=O)c2ccc3c(c2)c(C)c(C)n3Cc2ccc(F)cc2)cc1,?,1%
COc1ccc([N+](=O)[O-])cc1NC(=O)CSc1ccccc1,7%,-9%
COc1ccc(OC)c(Nc2nc(-c3sc(NC(=O)c4ccccc4)nc3C)cs2)c1,?,6%
COc1ccc(C(=O)Oc2c(Sc3ccccc3)c(C)nn2-c2ccccc2)cc1OC,-24%,-3%
Cc1ccc(NC(=O)Cn2c(=O)nc(-c3ccccc3)c3ccccc32)cc1,5%,-1%
COc1ccc(CCNC(=O)CCCCCn2c(=O)[nH]c3cc(OC)c(OC)cc3c2=O)cc1OC,3%,1%
Cc1oc2c(cc(NS(=O)(=O)c3cccs3)c3ccccc32)c1C(=O)OC(C)C,32µM*,-3%
COc1ccc2c(c1)CCc1c(C(=O)Nc3c(C)nn(Cc4ccc(Cl)cc4)c3C)noc1-2,2%,-5%
SMILES,Cruzain inh noDet,Cruzain inh Det
COc1ccc(C2Nc3ccccc3C(=O)N2Cc2ccco2)cc1COc1ccc(NC(C)=O)cc1 (stereo unspecified),?,-12%
C/C(=N/NS(=O)(=O)c1ccc(C)cc1)P(=O)(O)O,4%,1%
CCc1ccc(OCC(=O)Nc2cc3oc4ccccc4c3cc2OC)cc1,1%,0%
CNC(=S)N=Nc1c(O)[nH]c2ccc(C(C)C)cc12,-1%,-8%
Cn1cnc(S(=O)(=O)N2CCCC(C(=O)Nc3cccc(C#N)c3)C2)c1 (stereo unspecified),-2%,0%
O=C(COc1ccc(Br)cc1)Nc1cc(S(=O)(=O)N2CCCCC2)ccc1N1CCCCC1,?,-5%
Cc1ccc(Cl)cc1N1CCN(C(=O)CCS(=O)(=O)c2ccc3c(c2)oc(=O)n3C)CC1,?,-3%
COC(=O)c1c(-c2ccc(C)cc2)csc1NC(=S)NC(=O)c1ccc(F)cc1,13µM*,-2%
Cc1ccc(C)n1-c1c(C(=O)NCCCN2CCN(c3ccc(F)cc3)CC2)sc2ncccc12,0%,-2%
Cc1ccccc1C(=O)N1CCc2cc(-c3nc(NC(=O)Cc4ccc5c(c4)OCO5)sc3C)ccc21,3.2µM*,-14%
Cc1ccc2nc(-c3ccc(NC(=O)COC(=O)c4ccc(Br)o4)cc3)sc2c1,13µM*,-1%
COc1ccccc1NS(=O)(=O)c1cc([N+](=O)[O-])ccc1N/N=C/c1sc(N2CCOCC2)nc1-c1ccccc1,6.3µM*,-2%
COc1ccc(-c2nc(CSc3nncn4c3cc3sccc34)c(C)o2)cc1OC,-4%,-1%
COc1ccccc1C(CC(=O)Nc1ccc(Cl)cc1)c1ccc(OC(C)C)cc1 (stereo unspecified),3.2µM*,2%
CC(C)[C@H](NC(=O)c1ccccc1)C(=O)OCc1nc2scc(-c3ccccc3)c2c(=O)[nH]1,?,-6%
O=C(NCCc1ccccc1)c1ccc([N+](=O)[O-])cc1,0%,3%
CCn1c(=N)c(C(=O)NC)cc2c(=O)n3cccc(C)c3nc21,?,14µM*
C(=N\Nc1nc(-c2ccccc2)cs1)/c1ccco1,?,-14%
CCc1ccccc1NC(=O)CSc1nc2c(c(-c3ccco3)c1C#N)CCCC2,-17%,-7%
COc1ccc(C2CC(c3ccccc3)=NN2C(=O)COC(=O)CNC(=O)c2ccccc2)cc1 (stereo unspecified),10µM*,8.9µM*
CCCCC/C=C\C/C=C\C/C=C\CCCCCCC(=O)NCC(=O)O,4%,-7%
COc1cc(C(=O)NCc2ccc3c(c2)CCN3C(=O)c2ccncc2)cc(OC)c1OC,26%,0%
O=S1(=O)N=C(Nc2ccc(N3CCOCC3)cc2)c2ccccc21,-19%,-4%
CCCn1c(NC(=S)Nc2ccccc2)nc2ccccc21,6%,4%
COc1cccc(-c2cc(C(=O)Nc3nc4ccccc4s3)c3ccccc3n2)c1,13µM*,-1%
SMILES,Cruzain inh noDet,Cruzain inh Det
COCCCNC(=O)CCn1c(=O)c2ccccc2n(CC(=O)Nc2cc(Cl)ccc2OC)c1=O,-14%,-1%
COCCCNC(=O)c1cnn(-c2ccc(F)cc2F)c1C1CCNCC1,0%,-2%
O=C(NCc1ccc(Cl)cc1)c1cc2ccccc2o1,-6%,-6%
Cc1ccc(-c2nnn3c2nc(NCC(C)c2ccccc2)c2ccccc23)cc1 (stereo unspecified),5µM*,0%
COCCCNc1oc(/C=C/c2cc(OC)c(OC)c(OC)c2)nc1C#N,20µM*,25µM*
Cc1ccc(-c2cc(C(=O)Nc3cnn(C45CC6CC(CC(C6)C4)C5)c3)no2)cc1,13µM*,5%
CCCCCCN(C(=O)CCCCCN1C(=O)NC(c2ccc(-c3ccccc3)cc2)C(C(=O)OCc2ccccc2)=C1C)C(C(=O)NCCCC)c1ccc(-c2ccccc2)cc1 (stereo unspecified),?,-1%
O=[N+]([O-])c1cc(C(F)(F)F)ccc1N1CCN(S(=O)(=O)c2ccc3ccccc3c2)CC1,25µM*,0%
O=C(Oc1ccc(NC2=C(Cl)C(=O)c3ccccc3C2=O)cc1)c1ccc([N+](=O)[O-])cc1,13µM*,-3%
O=C(NCc1ccccc1Cl)c1ccc(CS(=O)(=O)c2ccc(Br)cc2)o1,5%,-5%
CCN(CC)C(=O)CSc1nnc([C@@H](N)Cc2ccccc2)o1,25µM*,25µM*
